This is a sample that favours compounds with a hit; in the whole collection about 3.6% have one here.
DUSP3 inh: inhibitors of human VHR1 phosphatase (DUSP3) | P51452 | recombinant VHR phosphatase, pNPP absorbance | inhibition, % at 13.3 µM | 290,000 tested, 0.52% active | AID 1654; in the data active = inhibition above about 50%
Target sequence (P51452 whole entry, looked up): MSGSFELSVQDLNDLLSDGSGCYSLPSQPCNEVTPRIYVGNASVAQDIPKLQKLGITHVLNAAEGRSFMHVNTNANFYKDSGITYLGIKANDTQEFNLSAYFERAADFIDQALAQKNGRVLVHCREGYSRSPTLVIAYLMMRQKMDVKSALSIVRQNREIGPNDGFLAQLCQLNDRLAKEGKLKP
Mtb hypoxia inh: Mtb hypoxia fluorescent reporter inhibition. 300,000 tested, 0.1% active. M. tuberculosis hypoxia-regulated fluorescent reporter, fluorescence. fluorescence inhibition, % (concentration not given with the values). AID 1159583; in the data active = fluorescence inhibition mostly above about 23%, no sharp cut-off; inactive = mostly below about 17%
Mtb FBA inh: inhibits M. tuberculosis FBA enzyme; P9WQA3; purified M. tuberculosis FBA, fluorescence read-out; inhibition, % at 1 µM; 360,000 tested, 2.3% active; in the data active = inhibition above about 27%;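 also: 0% = vehicle and 100% = reference inhibitor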
GDH-TPI inh: inhibits GDH-TPI coupling enzymes, artifact for Mtb FBA screen; GDH-TPI coupled enzyme counterscreen, NADH absorbance; inhibition, % at 4.8 µM; 360,000 tested, 1.2% active; AID 588335; in the data active = inhibition above about 30%;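 also: 0% = DMSO wells and 100% = wells lacking the enzyme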
Mtb betalactam: beta-lactam sensitization of Mtb H37Rv; 330,000 tested, 0.27% active; inhibition, % at 25 µM; AID 434955; M. tuberculosis H37Rv growth with meropenem, percent inhibition; call rule not given here;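 also: growth measured after seven days incubation then overnight dye step; 0% = bacteria only wells and 100% = bacteria with antibiotic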
* = called active by the depositor; · = not tested or not shown; + = active, no number.

SMILES | DUSP3 inh | Mtb hypoxia inh | Mtb FBA inh | GDH-TPI inh | Mtb betalactam
C=C(C)c1cccc(C(C)(C)NC(=O)Nc2ccc(OC)nc2)c1 | 7 | 1 | 148* | 1 | 11
COc1ccc(CCNC(=O)Nc2ccc3c(c2)c(=O)n(C)n3CC=C(C)C)cc1OC | · | · | 148* | 3 | ·
Cc1ccc(C)n1-c1nccc(-c2cccs2)n1 | 25 | 7 | 161* | -5 | 7
Cc1ccc(-c2cnc(-c3ccncc3)o2)cc1 | 27 | 11 | + | 19 | 6
COCCCN1C(=O)C(=O)C(=C(O)c2ccc(OC)cc2)C1c1cccc(OC)c1 (configuration not stated) | · | 9 | · | · | ·
COc1ccc(C(C[N+](=O)[O-])C2(c3ccc(OC)c(OC)c3)C(=O)c3ccccc3C2=O)cc1 (configuration not stated) | -8 | · | -3 | 41* | 80
CCN(CC)Cc1oc(CO)cc(=O)c1O | 3 | 11 | 4 | 10 | 1
COc1ccc(OC)c(C=NNC(=O)c2cccc3ccccc23)c1 | · | 10 | · | · | ·
CC(C)NC(=O)NC(=O)COC(=O)C1CCCN1C(=O)c1cccs1 (configuration not stated) | 16 | 14 | 6 | 9 | -11
Nc1nonc1-n1nnc(C(=O)NN=Cc2c(Cl)cccc2Cl)c1CSC1=NCCS1 | · | -8 | · | · | ·
O=C(C1=CC(c2ccc(C(F)(F)F)cc2)CC(OCCCCO)O1)N1CCN(Cc2ccc3c(c2)OCO3)CC1 (configuration not stated) | · | 7 | · | · | ·
CN(/N=C/c1ccccc1O)C(=S)c1ccccc1 | -18 | · | 1 | 32* | 11
Cc1nn(Cc2ccccc2Cl)c(C)c1NC(=O)c1nc2ncccn2n1 | 22 | 4 | 0 | 37* | 4
CCOC(=O)c1cn2nc(Oc3cccc(C(F)(F)F)c3)ccc2n1 | 8 | 0 | 66* | 5 | -3
COCCNC(=O)C1(C)Cc2c(-c3ccc(NC(C)=O)cc3)ccnc2O1 (configuration not stated) | · | · | 12 | 4 | ·
CCCOC(=O)c1c(N)n(Cc2cccs2)c2nc3ccccc3nc12 | -29 | 5 | 173* | 11 | 14
CN(C)c1ccc(C(=O)Nc2nc3c(s2)CCCC3)cc1 | 8 | 4 | 2 | 37* | 83
O=C(NN=Cc1cn(-c2cccs2)nc1-c1ccccc1)c1ccccc1Br | · | -6 | · | · | ·
CCCCS(=O)(=O)Nc1ccc2cn[nH]c2c1 | 20 | 0 | -2 | -7 | 1
c1ccc(C2CN3C(=N2)Sc2ccccc23)cc1 (configuration not stated) | · | 3 | · | · | ·
C#CCOCCOCCOCCNc1nc(N2CCN(C(=O)C(CCCCN)n3cc(C(N)CO)nn3)CC2)nc(N2CCN(C(=O)C(CCCCN)n3cc(C(N)CC(C)C)nn3)CC2)n1 (configuration not stated) | · | 8 | · | · | ·
N=c1c(C(=O)NCc2ccc3c(c2)OCO3)cc2c(=O)n3ccccc3nc2n1Cc1cccnc1 | 17 | 5 | 3 | 5 | -4
NC(=O)CNC(=O)C1CC2(CC(c3cccc([N+](=O)[O-])c3)=NO2)CN1C(=O)c1ccccc1 (configuration not stated) | · | 0 | · | · | ·
Cc1cccc(NC(=O)/C(=C\c2cccs2)NC(=O)c2ccccc2)c1 | 0 | 8 | -1 | 34* | -4
N#CC(=C1CCCN1)c1nc2ccccc2c(=O)[nH]1 | · | 2 | · | · | ·
SMILES | DUSP3 inh | Mtb hypoxia inh | Mtb FBA inh | GDH-TPI inh | Mtb betalactam
CC(C)OC(=O)/C(=C\C=C\c1ccccc1)NC(=O)c1ccccc1 | 10 | · | -1 | 46* | -12
Cc1ccc(N/C=C(/C#N)c2ccsc2)cc1 | 0 | · | -2 | 22 | 92
CN=C1c2cc3cc(OC)ccc3n2CCN1C | 18 | -2 | 5 | 9 | -23
CCn1c(C)nc2cc(C(=O)N/N=C/c3ccc(N4CCOCC4)cc3)ccc21 | -2 | · | 4 | 34* | 2
CC1CCN(S(=O)(=O)N2CCCC(C(=O)NCc3ccccc3Cl)C2)CC1 (configuration not stated) | 35 | -4 | -2 | -2 | 0
COC(=O)C1=C(c2ccc(S(C)(=O)=O)cc2)CC2CCC1N2C(=O)NCCS(C)=O (configuration not stated) | · | 11 | · | · | ·
COc1ccc(OCC(=O)OCC(=O)NC2CCCC2)cc1 | · | 2 | 2 | 6 | 1
N#Cc1nc(-c2cccs2)oc1NCc1ccco1 | -27 | -4 | + | 20 | 3
N#Cc1nc(-c2cccc3ccccc23)oc1N1CCCCC1 | 0 | 1 | 4 | 11 | -7
O=C(O)CCC(=O)Nc1ccc(-c2nnc(-c3ccco3)o2)cc1 | 5 | 8 | 141* | 17 | 1

Screening data deposited in PubChem by several laboratories.
